{"source": "the supplement of paper PMC12636033", "note": "± gives the standard deviation of the averaged measurements. In all, about 33,000 sequences were measured (“E-score (rank enrichment, -0.5 to 0.5)”: median about -0.0043, highest 2% from about 0.24 on). For the sample, the highest values were picked, then their nearest neighbours and some sequences at random.", "data": [{"test_system": "2Sp-muMax20 (muMax20 with two 2,6-bis(methyl)pyridine Cys staples)", "assay": "PBM 8-mer E-score (E-score (rank enrichment, -0.5 to 0.5)); higher = stronger preferential binding", "method": "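Protein binding microarray (universal PBM chip covering all 10-mers in fixed probe flanks) with chemically synthesized human Max(13-93) bHLH-LZ analogs (not full-length Max) bearing noncanonical residues (hArg, Tha, Aib, Nle at 65) and aromatic Cys staples. Read-out per 8-mer (and its reverse complement): E-score (rank-based enrichment, -0.5 to 0.5) and Z-score of median probe intensity.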", "values": [{"sequence": "AACTAGCT", "PBM 8-mer E-score": "-0.0509 ± 0.098"}, {"sequence": "CAACCCCA", "PBM 8-mer E-score": "0.264 ± 0.035"}, {"sequence": "CACATAAC", "PBM 8-mer E-score": "0.0249 ± 0.13"}, {"sequence": "ACCGCATG", "PBM 8-mer E-score": "0.132 ± 0.074"}, {"sequence": "AACGTCAT", "PBM 8-mer E-score": "0.0419 ± 0.012"}, {"sequence": "GGGGAACA", "PBM 8-mer E-score": "0.124 ± 0.0046"}, {"sequence": "AGTACACG", "PBM 8-mer E-score": "0.0271 ± 0.052"}, {"sequence": "AATTATCC", "PBM 8-mer E-score": "0.0373 ± 0.0027"}, {"sequence": "CCGCCGCC", "PBM 8-mer E-score": "-0.00332 ± 0.019"}, {"sequence": "ACGTGTGG", "PBM 8-mer E-score": "0.156 ± 0.026"}, {"sequence": "GGCAACGA", "PBM 8-mer E-score": "-0.123 ± 0.0029"}, {"sequence": "AGACTCAA", "PBM 8-mer E-score": "-0.111 ± 0.022"}, {"sequence": "ATAAAGCA", "PBM 8-mer E-score": "0.241 ± 0.014"}, {"sequence": "ACATTCGG", "PBM 8-mer E-score": "-0.0311 ± 0.13"}, {"sequence": "GAATAGAC", "PBM 8-mer E-score": "0.104 ± 0.096"}, {"sequence": "AAGCTGTA", "PBM 8-mer E-score": "0.168 ± 0.027"}, {"sequence": "GATCAGAA", "PBM 8-mer E-score": "-0.0464 ± 0.015"}, {"sequence": "ATTTCAAA", "PBM 8-mer E-score": "0.0933 ± 0.0025"}, {"sequence": "AGGGTGGG", "PBM 8-mer E-score": "0.245 ± 0.073"}, {"sequence": "GAAACATC", "PBM 8-mer E-score": "-0.0525 ± 0.05"}, {"sequence": "AACGTGGC", "PBM 8-mer E-score": "0.163 ± 0.041"}, {"sequence": "AACTGATG", "PBM 8-mer E-score": "-0.0947 ± 0.093"}, {"sequence": "TGATTGCA", "PBM 8-mer E-score": "0.286 ± 0.081"}, {"sequence": "ACCCCGCC", "PBM 8-mer E-score": "0.284 ± 0.099"}, {"sequence": "GCACCTAC", "PBM 8-mer E-score": "-0.194 ± 0.0063"}, {"sequence": "CACCAACA", "PBM 8-mer E-score": "0.106 ± 0.0083"}, {"sequence": "GCCTCCCA", "PBM 8-mer E-score": "-0.214 ± 0.05"}, {"sequence": "ATATCCTA", "PBM 8-mer E-score": "0.0987 ± 0.0053"}, {"sequence": "CAAATGGC", "PBM 8-mer E-score": "-0.0435 ± 0.002"}, {"sequence": "AACGTGGA", "PBM 8-mer E-score": "0.0553 ± 0.0092"}, {"sequence": "ATGCATCG", "PBM 8-mer E-score": "0.0497 ± 0.074"}, {"sequence": "ACCGCCCT", "PBM 8-mer E-score": "-0.0858 ± 0.06"}, {"sequence": "GGTATACA", "PBM 8-mer E-score": "0.145 ± 0.029"}, {"sequence": "ATGGGGCA", "PBM 8-mer E-score": "0.11 ± 0.12"}, {"sequence": "ATACGCAA", "PBM 8-mer E-score": "0.308 ± 0.062"}, {"sequence": "GATACGGC", "PBM 8-mer E-score": "-0.079 ± 0.018"}, {"sequence": "ACACCCCA", "PBM 8-mer E-score": "0.208 ± 0.015"}, {"sequence": "CGACATCG", "PBM 8-mer E-score": "-0.164 ± 0.033"}, {"sequence": "ACGTGGTA", "PBM 8-mer E-score": "0.146 ± 0.11"}, {"sequence": "GCATTACC", "PBM 8-mer E-score": "-0.136 ± 0.01"}, {"sequence": "TCCCTCCA", "PBM 8-mer E-score": "-0.114 ± 0.086"}, {"sequence": "CATATAAA", "PBM 8-mer E-score": "0.323 ± 0.008"}, {"sequence": "TCATACGA", "PBM 8-mer E-score": "0.214 ± 0.047"}, {"sequence": "CTAGCTGA", "PBM 8-mer E-score": "-0.0742 ± 0.045"}, {"sequence": "GGTTACTA", "PBM 8-mer E-score": "-0.067 ± 0.092"}, {"sequence": "CAGTTCGC", "PBM 8-mer E-score": "-0.0265 ± 0.073"}, {"sequence": "CTAAAAGC", "PBM 8-mer E-score": "-0.0267 ± 0.036"}, {"sequence": "AAATGTAG", "PBM 8-mer E-score": "0.134 ± 0.1"}, {"sequence": "AAGGTGAT", "PBM 8-mer E-score": "0.157 ± 0.033"}, {"sequence": "AAAAAGCC", "PBM 8-mer E-score": "0.0819 ± 0.062"}, {"sequence": "AACTATAC", "PBM 8-mer E-score": "0.114 ± 0.06"}, {"sequence": "AGGACTCA", "PBM 8-mer E-score": "0.0578 ± 0.11"}, {"sequence": "ATAATATC", "PBM 8-mer E-score": "0.24 ± 0.082"}, {"sequence": "ACATTCAG", "PBM 8-mer E-score": "0.0112 ± 0.042"}, {"sequence": "ATATACTA", "PBM 8-mer E-score": "0.285 ± 0.027"}, {"sequence": "AAGACCCA", "PBM 8-mer E-score": "0.0969 ± 0.13"}, {"sequence": "AATTAGTA", "PBM 8-mer E-score": "0.268 ± 0.0095"}, {"sequence": "AATACAAA", "PBM 8-mer E-score": "0.28 ± 0.018"}, {"sequence": "ACGTGATG", "PBM 8-mer E-score": "0.244 ± 0.0044"}, {"sequence": "CATGTACG", "PBM 8-mer E-score": "0.2899 ± 0.0015"}, {"sequence": "AACGCGTG", "PBM 8-mer E-score": "0.13 ± 0.022"}, {"sequence": "TTATTCAA", "PBM 8-mer E-score": "0.133 ± 0.037"}, {"sequence": "CCATCGAA", "PBM 8-mer E-score": "-0.00649 ± 0.052"}, {"sequence": "AAAGCGCA", "PBM 8-mer E-score": "0.18 ± 0.0096"}, {"sequence": "CGCGCGTC", "PBM 8-mer E-score": "0.28 ± 0.0065"}, {"sequence": "AGATGTGC", "PBM 8-mer E-score": "0.0607 ± 0.028"}, {"sequence": "AACGTGGG", "PBM 8-mer E-score": "0.1 ± 0.047"}, {"sequence": "CACACTAA", "PBM 8-mer E-score": "0.172 ± 0.041"}, {"sequence": "GTGCGCAA", "PBM 8-mer E-score": "-0.0392 ± 0.038"}, {"sequence": "ACTGTATA", "PBM 8-mer E-score": "0.213 ± 0.085"}, {"sequence": "AACACATA", "PBM 8-mer E-score": "0.257 ± 0.046"}, {"sequence": "ATGGAGGG", "PBM 8-mer E-score": "0.168 ± 0.038"}, {"sequence": "GACTATAA", "PBM 8-mer E-score": "0.0335 ± 0.072"}, {"sequence": "GCGATGCC", "PBM 8-mer E-score": "-0.221 ± 0.0047"}, {"sequence": "ATGGCGTC", "PBM 8-mer E-score": "-0.112 ± 0.017"}, {"sequence": "GGTTCAAC", "PBM 8-mer E-score": "-0.145 ± 0.05"}, {"sequence": "CCTGAAGC", "PBM 8-mer E-score": "-0.0531 ± 0.025"}, {"sequence": "GTAAAACA", "PBM 8-mer E-score": "0.174 ± 0.056"}, {"sequence": "ATACAGTC", "PBM 8-mer E-score": "0.0481 ± 0.076"}, {"sequence": "ATAGTTGA", "PBM 8-mer E-score": "0.121 ± 0.077"}, {"sequence": "CCCAGCCG", "PBM 8-mer E-score": "-0.207 ± 0.031"}, {"sequence": "CGACCACC", "PBM 8-mer E-score": "-0.142 ± 0.0047"}, {"sequence": "GCGCACTA", "PBM 8-mer E-score": "0.0235 ± 0.033"}, {"sequence": "ATACAGCG", "PBM 8-mer E-score": "-0.089 ± 0.017"}, {"sequence": "CGCTCCCC", "PBM 8-mer E-score": "-0.1001 ± 0.00055"}, {"sequence": "CCCTATCC", "PBM 8-mer E-score": "-0.0867 ± 0.098"}]}]}
